We go through 95 molecules from article PMC4336329 (PLoS ONE, 2015).

The structures appear in SMILES notation. Hit rate of the full screen: of about 310,000 compounds, about 2,200 (0.71%) showed an effect of 50% or more. The effect is printed as a negative number. This is one part of a sample in which strong results are shown more often than they occur.

In the assay the target is human ether-à-go-go-related gene (hERG) potassium channel (human, UniProt Q12809). Kind of assay: primary screen, population patch clamp on CHO cells stably expressing hERG; higher = less effect of the substance.
Chain of human ether-à-go-go-related gene (hERG) potassium channel (Q12809 whole entry, looked up): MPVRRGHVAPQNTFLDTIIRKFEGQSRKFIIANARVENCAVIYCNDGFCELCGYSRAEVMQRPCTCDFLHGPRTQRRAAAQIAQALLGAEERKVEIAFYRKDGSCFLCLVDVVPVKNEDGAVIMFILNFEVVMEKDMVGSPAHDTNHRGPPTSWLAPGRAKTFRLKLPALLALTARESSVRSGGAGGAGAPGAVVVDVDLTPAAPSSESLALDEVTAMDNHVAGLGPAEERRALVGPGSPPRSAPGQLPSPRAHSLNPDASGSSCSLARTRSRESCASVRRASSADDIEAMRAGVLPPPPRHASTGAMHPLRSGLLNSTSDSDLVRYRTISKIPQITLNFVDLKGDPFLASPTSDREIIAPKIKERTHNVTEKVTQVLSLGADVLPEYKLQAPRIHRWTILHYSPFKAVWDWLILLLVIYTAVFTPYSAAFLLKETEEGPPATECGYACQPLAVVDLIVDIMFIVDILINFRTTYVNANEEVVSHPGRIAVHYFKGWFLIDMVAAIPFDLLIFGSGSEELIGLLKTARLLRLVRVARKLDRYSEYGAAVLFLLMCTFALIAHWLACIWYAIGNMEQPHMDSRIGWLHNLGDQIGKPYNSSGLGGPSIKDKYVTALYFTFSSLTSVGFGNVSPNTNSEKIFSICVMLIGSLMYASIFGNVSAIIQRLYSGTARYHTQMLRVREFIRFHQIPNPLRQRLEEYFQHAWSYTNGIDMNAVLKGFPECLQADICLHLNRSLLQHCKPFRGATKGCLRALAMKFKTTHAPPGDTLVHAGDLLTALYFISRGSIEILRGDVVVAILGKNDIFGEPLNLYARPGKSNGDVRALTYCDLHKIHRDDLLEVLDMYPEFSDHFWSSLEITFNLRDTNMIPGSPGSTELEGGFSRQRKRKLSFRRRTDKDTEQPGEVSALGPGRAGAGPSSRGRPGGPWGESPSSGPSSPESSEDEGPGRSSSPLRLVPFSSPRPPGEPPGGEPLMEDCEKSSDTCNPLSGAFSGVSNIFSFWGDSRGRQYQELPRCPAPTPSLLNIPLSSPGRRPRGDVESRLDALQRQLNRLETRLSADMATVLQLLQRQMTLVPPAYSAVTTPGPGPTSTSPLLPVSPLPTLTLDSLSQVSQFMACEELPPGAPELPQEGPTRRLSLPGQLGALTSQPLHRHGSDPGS
As to `O=C(c1ccc(F)cc1)C1CCN(Cc2ccc(F)cc2)CC1`, the “hERG current change (%, negative = inhibition) at 1uM” value is on record as 2.51%. The value for `Cc1ccccc1NC(=O)C1CCCN1C(=O)NC1CCCCC1` (centres unmarked) was 17.4%; that for `O=C(CCCC(=O)c1ccc(F)cc1)c1ccc(F)cc1` was 5.62%. The value for `NS(=O)(=O)c1cccc2c1c([N+](=O)[O-])cc1nc([O-])c([O-])nc12.[Na+]` was 20.2%; that for `Cn1c(OCc2ccco2)nc2c1c(=O)n(Cc1ccc(Cl)c(Cl)c1)c(=O)n2C` was 6.62%; that for `CC1CCC(NC(=O)CN2CCCN(Cc3ccc(F)cc3Cl)C2=O)CC1` (centres unmarked) was 8.34%. The value for `Cc1c(C(=O)Nc2c(F)cccc2F)sc2ncnc(N3CCN(c4ccccc4)CC3)c12` was 4.01%; that for `CCNC(=O)c1ccc(NC(=O)CC2SC(N3CCCCC3)=NC2=O)cc1` (centres unmarked) was -1.11%.

For `CCCN(CCC)c1nc(-c2ccccn2)nc2ccccc12`, the “hERG current change (%, negative = inhibition) at 1uM” value was -72.4%. The value for `COc1ccc(CN2CCN(Cc3ccccc3)CC2)c(OC)c1` was -43.8%. The value for `CC(C)CC1NC(=O)N(CC(=O)NC2CCCc3ccccc32)C1=O` (centres unmarked) was 9.38%; that for `COc1cccc(-c2nc(CS(=O)(=O)CC(=O)NCCCN3CC(C)CC(C)C3)c(C)o2)c1` (centres unmarked) was -5.41%.

For `COc1ccc(N2CCN(C(=O)CN3C(=O)C4CC=CCC4C3=O)CC2)cc1` (centres unmarked), the “hERG current change (%, negative = inhibition) at 1uM” value was found to be 15.7%. For the molecule `COc1ccc(CC2(CO)CCN(C(=O)NCc3ccccc3)CC2)cc1`, the “hERG current change (%, negative = inhibition) at 1uM” value is 10.4%. The value for `Cc1ccc(-n2ncc3c2CC(C)(C)CC3NC(=O)c2ccncc2)cc1` (centres unmarked) was -48.8%; that for `Nc1nnc(SCC(=O)OCc2ccccc2)s1` was 14.4%.

For the molecule `CCN(c1ccccc1)S(=O)(=O)c1ccc2[nH]c(=O)[nH]c2c1`, the “hERG current change (%, negative = inhibition) at 1uM” value was 8.82%. The value for `CCCCNC(=O)CCCn1c(=S)[nH]c2cc3c(cc2c1=O)OCO3` was 19.2%; that for `CC(=O)OC1CC[C@]2(C#N)[C@H]3CC[C@]4(C)[C@H](C5C=CC(=O)O5)CCC4(O)C3CCC2(O)C1` (some centres unmarked) was 12.9%; that for `OCC1(Cc2ccc(Cl)cc2)CCN(Cc2ccc(F)c(F)c2)CC1` was -4.29%. The value for `Cl.OC(COc1ccc(Cl)cc1)CN1CCCCC1` (centres unmarked) was -29.8%; that for `COc1ccc(CNC(=O)c2cc3c(=O)n4ccccc4nc3n(Cc3cccnc3)c2=N)cc1` was -32.6%.

For `Cc1c(C(=O)N2CCN(c3ccc([N+](=O)[O-])cc3)CC2)oc2ccccc12`, the “hERG current change (%, negative = inhibition) at 1uM” value is listed as -12.9%. The value for `Cc1cc(OCCN2CCC(Cc3ccccc3)CC2)ccc1[N+](=O)[O-].O=C(O)C(=O)O` was -53.5%; that for `CCOC(=O)c1cnc2c(C(=O)OC)cccc2c1NCc1cccnc1` was -55.5%. The value for `CCOC(=O)c1c(NC(=O)c2cc(CC(C)C)on2)sc(C(C)=O)c1C` was 12.5%; that for `CCCn1c(=N)n(CC(O)c2ccco2)c2ccccc21.Cl` (centres unmarked) was -13.8%; that for `O=C(CN1CCC(C(=O)c2ccc(F)cc2)CC1)Nc1ccc(F)cc1` was -31.6%. As to `CCC(CC)C(=O)NCCc1ccc(F)cc1`, the “hERG current change (%, negative = inhibition) at 1uM” value stood at 10.2%. The value for `CCOC(=O)C1(C)Oc2ccc(S(=O)(=O)CC)cc2NC1=O` (centres unmarked) was 16.3%. The value for `CCCN1CCC(=O)N([C@H](CSc2ccccc2)c2ccccc2)CC1` was -82.2%. The value for `O=S(=O)(c1cccs1)N1CCN(c2ccnc3cc(Cl)ccc23)CC1` was -2.74%; that for `CN1/C(=C/C=N/n2cnnc2)C(C)(C)c2ccccc21` was 7.04%; that for `COc1ccc(F)c(CN2CCC(CO)(Cc3cccc(C(F)(F)F)c3)CC2)c1` was -1.43%.

Regarding `CC(=O)N1CCN(C(=S)NC(=O)c2ccc(S(=O)(=O)N3CCOCC3)cc2)CC1`, the “hERG current change (%, negative = inhibition) at 1uM” value is recorded as 13.2%. As for `O=C(Nc1ccncc1)c1ccc(F)cc1`, the “hERG current change (%, negative = inhibition) at 1uM” value is recorded as 7.66%. In the case of `CC1CCN(CCOc2ccccc2-c2ccccc2)CC1.O=C(O)C(=O)O`, the “hERG current change (%, negative = inhibition) at 1uM” value is -8.4%. With `CCc1nc2scc(-c3ccccc3)c2c(=O)n1N`, the “hERG current change (%, negative = inhibition) at 1uM” value is reported as 2.81%. The value for `O=C(Nc1cccc(O)c1)c1ccc(C(=O)c2ccccc2)o1` was -1.55%.

`Cc1csc(NC(=O)CCCc2cccs2)n1`: the “hERG current change (%, negative = inhibition) at 1uM” value is 1.69%. The value for `CCN1CCN(c2ccc([N+](=O)[O-])cc2C(=O)c2ccc(Cl)cc2)CC1` was -58.3%.

On to `C=CCNC(=O)/C(=C\c1ccc([N+](=O)[O-])cc1)NC(C)=O`, for which the “hERG current change (%, negative = inhibition) at 1uM” value was 8.68%. The value for `O=C(NCc1ccncc1)/C(=C\c1ccc(F)cc1)NC(=O)c1ccccc1` was -52.3%; that for `Cc1occc1-c1nnc(SCC(=O)NC2CCCC2)n1C` was 13.5%. The value for `N#C/C(=C\c1ccc(OCCN2CCOCC2)cc1)C(=O)Nc1ccccc1F` was 12.6%. For the molecule `O=C1CC2(CCN(C(=O)c3ccccc3F)CC2)Oc2ccccc21`, the “hERG current change (%, negative = inhibition) at 1uM” value is -47.9%.

As for `Cc1cc2c(cc(C(=O)OCC(=O)NCc3ccco3)n2C)s1`, the “hERG current change (%, negative = inhibition) at 1uM” value was 6.5%. The value for `COCCn1c(SCCN2CCCCC2)nc2ccccc2c1=O` was -53.3%. The value for `O=C(CN(Cc1ccccc1)S(=O)(=O)c1ccc(F)cc1)NCc1cccnc1` was -31.9%; that for `O=C(O)C(=O)O.c1ccc(-c2ccc(OCCCNC3CCCC3)cc2)cc1` was -54.9%. Consider `O=C(c1cc([N+](=O)[O-])ccc1N1CCOCC1)N1CCOCC1`, for which the “hERG current change (%, negative = inhibition) at 1uM” value was 12.4%. The value for `COc1cccc(CN2CCN(Cc3nc(C(C)C)cs3)CC2CCO)c1` (centres unmarked) was -20%; that for `COc1ccccc1C(=O)NCC(=O)NC(C)c1ccc(-n2ccnc2)cc1` (centres unmarked) was -2.86%; that for `Cc1oc(-c2cccc(Cl)c2)nc1CN1CCC(C(=O)NCC2CCCO2)CC1` (centres unmarked) was -31.8%. The value for `O=C(NCCCO)c1ccc2[nH]c3ccccc3c2c1` was 13.4%; that for `Cc1ccc(S(=O)(=O)N(CC(=O)NCc2ccncc2)Cc2ccccc2F)cc1` was -53.2%; that for `CC(C)CCCN1C(N(C)C)=NC[C@@H]1Cc1ccccc1` was -2.29%.

With `CCCOc1ccccc1N/C(N)=N/c1nc(C)cc(C)n1`, the “hERG current change (%, negative = inhibition) at 1uM” value is listed as -59.4%. As for `COc1ccccc1/C=C/CN1CCC(n2nccc2NC(=O)CCc2ccccc2)CC1`, the “hERG current change (%, negative = inhibition) at 1uM” value stood at -24.8%. The value for `O=C(Nn1c(O)c(C=C2N=c3ccccc3=N2)sc1=S)c1ccccc1Cl` was 0.388%; that for `NC(=O)C1(N2CCCCC2)CCN(CC(=O)Nc2cc(Cl)ccc2Cl)CC1` was -55.3%; that for `CCOC(=O)c1c(CSc2ccsc2)n(C)c2cc(Br)c(O)c(CN(C)C)c12.Cl` was -88.5%. The value for `COc1ccc(CCN(Cc2cc3ccc(C)cc3[nH]c2=O)C(C)=O)cc1OC` was -26.6%; that for `Cc1ccc(Cn2ccnc2C(=O)Nc2ccccc2)cc1` was 9.01%. The value for `Cc1nc2ccccc2c(=O)n1NC(=O)/C=C/c1ccc(Br)cc1` was 2.25%.

For the molecule `COc1cccc(NC(=S)NCc2cccnc2)c1`, the “hERG current change (%, negative = inhibition) at 1uM” value is 11.1%. The value for `COc1cccc(C(=O)NCCS(=O)(=O)N2CCC(C)CC2)c1` was 3.89%.

For `CCOC(=O)c1sc2ncnc(N3CCN(CC)CC3)c2c1C`, the “hERG current change (%, negative = inhibition) at 1uM” value is -9.54%. The value for `Oc1ccc(-[n+]2c(-c3ccccc3)cc(-c3ccccc3)cc2-c2ccccc2)cc1.[O-][Cl+3]([O-])([O-])[O-]` was 5.58%; that for `Cc1cc(C)cc(NC(=O)Cn2nnc(C(=O)NCc3ccccc3Cl)c2N)c1` was 13.6%. In the case of `CCN(CC)S(=O)(=O)c1ccc(/C=C/C(=O)OCC(=O)NNC(=O)c2ccc(OC)cc2)cc1`, the “hERG current change (%, negative = inhibition) at 1uM” value is 9.94%. The value for `C=CCc1ccc(OCC(O)CN2CCN(c3ccccc3OC)CC2)c(OC)c1.Cl` (centres unmarked) was 8.86%; that for `N=c1c(C(=O)NC2CCCC2)cc2c(=O)n3ccccc3nc2n1C1CCCCC1` was -86.9%.

Turning to `O=C(NC1CC2CCCC(C1)N2Cc1ccc(F)cc1)c1ccc(F)cc1` (centres unmarked), the “hERG current change (%, negative = inhibition) at 1uM” value was -38.3%. The value for `CCOc1ccc(NC(=O)CNC(=O)c2ccc(OC)c(OC)c2)cc1` was 5.55%; that for `COc1ccc2[nH]c(C)c(CCN(Cc3cccs3)C(=S)Nc3ccccc3)c2c1` was 6.37%; that for `O=C(NCCCNC(=O)c1ccc(-c2cccc(Cl)c2)o1)c1cnccn1` was -12.5%. In the case of `Cl.O=C(COc1ccccc1F)NC1CCN(Cc2ccccc2)CC1`, the “hERG current change (%, negative = inhibition) at 1uM” value is -3.6%.

Consider `CC(C)(O)C#Cc1ccc(C(=O)NCc2ccccc2)s1`, for which the “hERG current change (%, negative = inhibition) at 1uM” value is -2.9%. Regarding `CCOc1ccc(N2C(=O)CC(N3CCN(C4CCc5ccccc5C4)CC3)C2=O)cc1` (centres unmarked), the “hERG current change (%, negative = inhibition) at 1uM” value is recorded as -65.5%. The value for `Cc1cc(CN(C)C(=O)c2ccc(OC3CCN(CCc4ccccc4)CC3)cc2)on1` was -77.5%; that for `CC(C)(C)OC(=O)NCCCCCc1nnc(SCC(=O)Nc2cccc(Cl)c2)o1` was -1.82%; that for `N[C@@H]1CONC1=O` was 18.7%.

For the molecule `COc1ccc(N=C2SC(C(=O)O)CC(=O)N2Cc2ccc(OC)c(OC)c2)cc1` (centres unmarked), the “hERG current change (%, negative = inhibition) at 1uM” value is 10.8%. Consider `CCN(CC)C(=O)CN1C(=O)COCC1=O`, for which the “hERG current change (%, negative = inhibition) at 1uM” value turned out to be 5.42%. Consider `COc1ccc(CN2CCCC(CNC(=O)c3ccc(F)cc3)C2)cc1OC` (centres unmarked), for which the “hERG current change (%, negative = inhibition) at 1uM” value is given as -54.3%.

On to `Nc1nc(CN2CCCCCC2)nc(Nc2ccccc2)n1`, for which the “hERG current change (%, negative = inhibition) at 1uM” value was -31.9%. The value for `Cc1cccc(N2CCN(C(=O)CSCc3c(C)noc3C)CC2)c1C` was 6.62%; that for `Cc1cc(=O)n(C)c(=O)n1CCCCOc1ccc([N+](=O)[O-])cc1` was -66.8%. For `Cl.OC(COc1ccccc1)CN1CCN(CC(O)COc2ccccc2)CC1` (centres unmarked), the “hERG current change (%, negative = inhibition) at 1uM” value was -19.5%. On to `CC1CCCC(C)N1CC(O)COc1ccc(Cl)cc1` (centres unmarked), for which the “hERG current change (%, negative = inhibition) at 1uM” value is given as -57.6%. With `Cl.Fc1ccccc1CNCCC(Cc1ccccc1)c1ccc2c(c1)OCO2` (centres unmarked), the “hERG current change (%, negative = inhibition) at 1uM” value was 10.8%. The value for `CCCCN(C)C(=O)c1cc2c(s1)-c1ccccc1S(=O)(=O)C2` was -6.69%; that for `CCn1c(CN2CCN(Cc3ccc(C)cc3)C(CCO)C2)nc2ccccc21` (centres unmarked) was -50.5%; that for `Cc1[nH]n(-c2ccc([N+](=O)[O-])cc2)c(=O)c1C=NCCN1CCN(C(=O)c2ccc(Br)cc2)CC1` was -77.4%.
